Sampled rows, rich in hits. Any-hit rate of the full collection: about 2.3%.
A549 viability: Nrf2 qHTS screen for inhibitors: counterscreen for cytotoxicity | Potency, µM (doses to about 46 µM), inactives show at the top dose activity change, negative = cytotoxicity, hits mostly inhibitors | 0.16% of 390,000 active | A549 ARE-Fluc cells, CellTiter-Fluor viability, 18-24 h; note: potency is the fitted concentration of half-maximal effect; % is set by controls: 0 for no effect and ±100 for the full control effect
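A549 ARE-Fluc cells in 5% FBS OPTI-MEM, 5000 cells/well, rested 2 h then exposed to compounds in concentration-response for 18-24 h at 37 °C. Viability by CellTiter-Fluor fluorescence (Ex 405/Em 525) after 30 min; luciferase luminescence (BugLite, 15 min, RT) read afterwards.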
Nrf2 activator: qHTS of Nrf2 Activators | AREc32 ARE-luciferase reporter (MCF7-derived line), luminescence, 24 h | Potency, µM (highest dose often 46.1 µM), for inactives: top-dose activation, most hits filed as activators | 0.31% of 410,000 active | AID 624171, 2012; note: potency is the fitted concentration of half-maximal effect; % of control where 0% means no effect; nearly all actives have a fitted effect of over 65% in size
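Quantitative high-throughput format: AREc32 reporter cells, 1000 per well, received compound by pin transfer and were incubated 24 hr at 37 deg C, 5% CO2, before Steady-Glo luminescence detection.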
Mito fusion yeast: qHTS Assay for Small Molecule Inhibitors of Mitochondrial Division or Activators of Mitochondrial Fusion | S. cerevisiae fusion-defective mutant growth rescue, CellTiterGlo 48 h | Potency, µM (titrated, usually from 46.1 µM), for the others: at the top dose growth rescue (activation), usual class: activators | 0.23% of 320,000 active; note: potency is the fitted concentration of half-maximal effect; % of control where 0% means no effect; nearly all actives have a fitted effect of over 45% in size
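Luminescent cell viability in 1536-well qHTS format served as the measure of rescued growth in ts fusion-mutant S. cerevisiae cultured on non-fermentable YPEG for 48 hours at 37C.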
miR-21 act: qHTS Assay for Modulators of miRNAs and/orActivators of miR-21; HeLa miR-21 FLuc reporter, luciferase, 48 h; Potency, µM (titrated, usually from 38.3 µM), without a hit: at the top dose activity change, positive = activation, most hits filed as activators; 340,000 tested, under 10 active;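 note: % of control where 0% means no effect; miR-21 action dims this reporter so a rising signal means less miR-21 action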
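HeLa cells endogenously expressing miR-21, stably carrying CMV-driven firefly luciferase with a downstream miR-21 binding site, 2000 cells/well. Titrations up to approximately 40 uM, 48 hours; luciferase luminescence read.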
Nrf2 block: Nrf2 qHTS screen for inhibitors; A549 ARE-Fluc reporter, luciferase luminescence, 18-24 h; Potency, µM (series often up to 46 µM), for the others: at the top dose activity change, negative = inhibition, actives largely listed as inhibitors; 2.1% of 360,000 active; note: potency is the fitted concentration of half-maximal effect; % is set by controls: 0 for no effect and ±100 for the full control effect; nearly all actives have a fitted effect of over 60% in size
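Nrf2 activity is the BugLite luminescence, read 15 min after reagent at room temperature, following CellTiter-Fluor cytotoxicity readout (30 min, 37C). Compound titrations were applied for 18-24 h to 5000 A549 ARE_Fluc cells/well in 5% FBS OPTI-MEM.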
Glioma ERSR ind: qHTS for Inducers of the Endoplasmic Reticulum Stress Response (ERSR) in Human Glioma: qHTS; U87-MG GRP78 promoter luciferase reporter, 16 h; 0.02% of 420,000 active; Potency, µM, for inactives: top-dose activation, actives largely listed as activators; AID 602332, 2012; note: potency is the fitted concentration of half-maximal effect; series mostly up to about 76 µM; % of control where 0% means no effect; nearly all actives have a fitted effect of over 35% in size
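Stably transfected U87-MG human glioma cells carrying a GRP78-based luminescent sensor were seeded at 1000 cells/well, pin-dosed with compounds and incubated 16 h. Luciferase reagent was then added, and end-point luminescence was read after 10 min at room temperature.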
* hit, by the source's call; ? = inconclusive; . = no result shown; [ ] = another dose, or the depositor's remark. Calls come from the whole dose curve; as a rule, active = well fitted curve in the direction sought with a large enough effect; inconclusive = small, poorly fitted or top-dose-only effect, or another doubt; inactive = no such curve, though single readings can be large; an effect the other way counts as inactive or inconclusive.

SMILES	A549 viability	Nrf2 activator	Mito fusion yeast	miR-21 act	Nrf2 block	Glioma ERSR ind
COC(=O)Cc1c(C)c2ccc3c(c2oc1=O)CN(Cc1ccc(C)cc1)CO3	20.5%	0.1%	.	2.4%	3.8%	-4.0%
Cc1cc(Nc2cccc(C(F)(F)F)c2)ncn1	0.8%	4.5%	.	-1.2%	-11.9%	-1.7%
CC(C)(C)OC(=O)N1CC23CC(c4ccc(F)cc4)C(CC2S1(=O)=O)O3 (stereo not drawn)	-0.3%	.	.	.	13.6%	-5.3%
O=[N+]([O-])c1ccc(-c2ccc(S(=O)(=O)NCCN3CCCC3)cc2)cc1	-5.3%	4.9%	-9.1%	19.1%	16.4µM*	-2.8%
CCOc1ccc(OCC)c(NC(=O)CSc2nc3ccccc3c(=O)n2C)c1	-28.7%	-0.4%	-2.6%	0.6%	10.3µM*	-5.6%
COc1ccc(Cn2c(-c3ccc(C)cc3)c[n+]3ccccc23)cc1	-16.1%	3.4%	-1.0%	?	0.731µM*	-3.6%
O=[N+]([O-])c1ccc(-c2nc(C(Cl)Cl)c3ccccc3n2)cc1	?	3.2%	6.8%	-4.6%	14.6µM*	-3.8%
CCOc1ccc(S(=O)(=O)N2CCN(C(=S)NCc3ccccc3)CC2)cc1	3.5%	0.7%	8.7%	1.6%	25.9µM*	-2.8%
N#C/C(=C\c1ccc(N2CCOCC2)o1)c1ccccc1	-2.9%	14.1µM*	-5.9%	?	?	11.1%
CCOc1ccc(N/C(SCc2cccc([N+](=O)[O-])c2)=C(/C#N)C(N)=O)cc1	-2.8%	?	20.7%	13.8%	-18.8%	-5.1%
Cc1[nH]n(-c2nc(-c3ccc(Cl)cc3)cs2)c(=O)c1N=Nc1ccc(O)cc1	14.6µM*	2.6%	5.7%	-19.7%	?	0.9%
COc1ccccc1/C=C/C(=O)c1ccccc1	7.5%	?	-43.9%	0.1%	?	?
CC(=O)c1ccc(N2CCN(Cc3cc(=O)n4c(-c5ccccc5)csc4n3)CC2)cc1	1.9%	6.8%	.	.	?	0.5%
Cc1nnsc1C(=O)NC1CCCc2c1cnn2-c1cc(F)cc(F)c1 (stereo not drawn)	2.3%	-1.0%	7.7%	-7.7%	?	-0.7%
COCCNC(=O)c1cc2c(s1)-c1ccc(Cl)cc1SC2	0.2%	3.8%	23.7%	-33.2%	?	?
COc1ccc(-c2c([C@H]3[C@@H]4C=CCC[C@@]4(C)C(=O)N3Cc3ccccc3)ccc3ccccc23)cc1OC	?	3.6%	-60.0%	15.3%	?	-6.1%
Cc1cccc(NC(=O)C2CCN(S(=O)(=O)c3c(C)noc3/C=C/c3ccco3)CC2)n1	-2.1%	11.4%	25.1%	10.7%	?	-3.7%
Cc1ccc(C)c(NC(=S)N2CCN(c3cccc(C(F)(F)F)c3)CC2)c1	0.7%	-0.2%	-10.2%	-6.6%	-14.6%	-1.1%
Cc1cc(Br)c(OCc2ccc(C(=O)N/N=C/c3ccc[nH]3)cc2)c(Br)c1	1.3µM*	0.4%	24.2%	.	0.517µM*	10.0%
O=C(NCc1ccccc1)c1ccc(NC(=O)N2CCSc3ncccc32)cc1	3.6%	0.0%	.	10.0%	-8.2%	-3.4%
COc1ccc(OC)c(CC2C(=O)Nc3ccc(Br)cc32)c1 (stereo not drawn)	0.0%	-1.0%	.	?	23.1µM*	-2.9%
COc1ccc(C#CC2=CC(=O)CC(C)(C)C2)cc1	.	12.6µM*	.	.	.	11.4%
Cc1ccc(C(=O)N2CCN(c3ncnc4c(C)csc34)CC2)cc1	-5.1%	-0.1%	-0.7%	-2.0%	?	-3.6%
Cc1cccc(C)c1NC(=S)NCCSc1ccc(Cl)cc1	?	-0.5%	5.1%	6.6%	25.9µM*	-4.6%
O=C(CCl)Nc1cc(SCC(O)CO)cc([N+](=O)[O-])c1 (stereo not drawn)	6.51µM*	-1.9%[9.22 µM]	-4.4%	?	4.61µM*	-14.9%
SMILES	A549 viability	Nrf2 activator	Mito fusion yeast	miR-21 act	Nrf2 block	Glioma ERSR ind
O=C(CSc1nc2ccccc2c(=O)n1CCCN1CCOCC1)Nc1cccc(S(=O)(=O)N2CCCCCC2)c1	?	2.3%	0.1%	27.6%	23.1µM*	-3.8%
CCOc1ccc(N(CC)C(=O)c2cc3c(s2)-c2ccc(Cl)cc2SC3)cc1	?	0.6%	.	-15.9%	16.4µM*	-1.0%
N#Cc1ccccc1COc1ccc(/C=C/C(=O)O)cc1	-0.4%	-2.1%	3.3%	24.7%	2.31µM*	-15.2%
CCC(CO)Oc1cc(NC(=O)c2ccccc2F)c2ncn(C(C)C)c2c1 (stereo not drawn)	1.1%	3.9%	.	.	-19.5%	-3.0%
NC[C@H]1O[C@@H](n2cnc3c(N)ncnc32)[C@H](O)[C@@H]1O	.	.	?	.	.	-1.6%
CCOC(=O)c1cnc(SCC(=O)Nc2cc(OC)cc(OC)c2)nc1N	-8.0%	0.5%	-1.1%	11.1%	?	-3.1%
O=C(CN(CC1CCCO1)C(=O)CCC(=O)Nc1nccs1)NCc1ccccc1 (stereo not drawn)	1.6%	0.1%	-3.5%	-17.1%	5.8%	-5.0%
COc1ccc(CNC(=O)C2CCCN(S(=O)(=O)c3ccc4c(c3)CCCN4C(C)=O)C2)cc1 (stereo not drawn)	0.1%	-0.2%	-6.7%	21.1%	20.6µM*	-4.4%
COc1ccc2c(c1)c1nc3ccccc3nc1n2CC(=O)OC(C)C	-28.3%	0.2%	0.3%	0.7%	4.61µM*	-0.5%
Cc1ccccc1S(=O)(=O)NC1OC(=O)C(Oc2ccccc2)=C1Br (stereo not drawn)	-0.2%	-0.1%	-2.6%	-4.6%	-0.9%	-4.6%
CCOc1ccc(NC(=O)NCCCCc2ccccc2)cc1	-0.1%	-0.3%	-3.7%	2.9%	4.2%	-5.6%
COc1ccc(S(=O)(=O)N2CCC(c3nc4ccccc4s3)CC2)cc1OC	5.7%	-1.2%	.	8.4%	12.5%	-4.7%
CCc1ccc(CNC(=O)c2ccc(-c3nc(CSc4ccc(C)cc4)c(C)o3)cc2)cc1	-3.6%	-0.7%	.	-2.9%	?	2.7%
O=C(CCl)NCCCN(C(=O)C(Cl)Cl)c1ccc([N+](=O)[O-])cc1	?	11.2µM*	-5.0%	26.9%	?	-6.1%
COc1ccc2c(c1)CCc1cc(C(=O)N3CCN(c4ccc(N5CCOCC5)nn4)CC3)sc1-2	-4.4%	2.5%	-1.7%	13.6%	18.4µM*	-0.3%
Cc1ccc(NCc2ccc(O)c3ncccc23)c(F)c1	-10.3%	.	.	.	20.6µM*	.
CC(=O)C1(C)CCC2C3C=C(C)C4=CC(=O)CCC4(C)C3CCC21C (stereo not drawn)	-5.4%	-0.1%	.	.	?	-3.0%

Screening data as filed in PubChem BioAssay.
